SRC3 inh = inhibitors of human steroid receptor coactivator 3 (SRC3). Q9Y6Q9. HEK293 GAL4-SRC3 luciferase reporter, luminescence. inhibition, % at 3.6 µM. 360,000 tested, 0.17% active. AID 588352;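 active = inhibition above a per-campaign cutoff, the mean of all compounds plus 3 SD, cut at about 60% in these data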;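 also: higher means less SRC3-driven luciferase light from the GAL4 reporter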
Gli-Sufu antag = blocks Gli-Sufu signaling in a luciferase reporter. Sufu-KO-LIGHT fibroblasts, Gli luciferase reporter luminescence. inhibition, % at 5 µM. 340,000 tested, 0.74% active;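 active = inhibition above about 55%, limit read from the data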
SRC1 inh = human NCOA1 inhibition. Q15788. HEK293 GAL4-SRC1 luciferase reporter, luminescence. inhibition, % at 3.6 µM. 360,000 tested, 0.12% active. AID 588354;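 active = inhibition above the campaign mean plus 3 SD, with each screening campaign given its own cutoff, cut at about 60% in these data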
NR2F2 inh = blocks human COUP-TFII nuclear receptor. P24468. HEK293T NGFI-A luciferase reporter, luminescence. inhibition, % at 8.6 µM. 370,000 tested, 0.7% active. AID 686940;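 active = inhibition above a per-plate cutoff, mean inhibition of test wells between control levels plus 3 SD, cut at about 38% in these data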;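 also: cells cotransfected with COUP-TFII expression vector driving the NGFI-A reporter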
NCOA2 inhibitor = human SRC2 (NCOA2) inhibition; 370,000 tested, 0.17% active; Q15596; inhibition, % at 9 µM; HEK293 GAL4-SRC2 luciferase reporter, luminescence; AID 651957;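 active = inhibition above the mean inhibition of all tested compounds plus 3 SD, set per campaign, cut at about 52% in these data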
NR5A2 inv ag = NR5A2 inverse agonism in reporter assay | O00482 | HEK293T StAR-luciferase reporter, LRH-1 transfected, 24 h | inhibition, % at 3.6 µM | 360,000 tested, 0.13% active;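 active = inhibition above the mean inhibition of all tested compounds plus 3 SD, cut at about 73% in these data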
Target sequence (O00482 whole entry, looked up): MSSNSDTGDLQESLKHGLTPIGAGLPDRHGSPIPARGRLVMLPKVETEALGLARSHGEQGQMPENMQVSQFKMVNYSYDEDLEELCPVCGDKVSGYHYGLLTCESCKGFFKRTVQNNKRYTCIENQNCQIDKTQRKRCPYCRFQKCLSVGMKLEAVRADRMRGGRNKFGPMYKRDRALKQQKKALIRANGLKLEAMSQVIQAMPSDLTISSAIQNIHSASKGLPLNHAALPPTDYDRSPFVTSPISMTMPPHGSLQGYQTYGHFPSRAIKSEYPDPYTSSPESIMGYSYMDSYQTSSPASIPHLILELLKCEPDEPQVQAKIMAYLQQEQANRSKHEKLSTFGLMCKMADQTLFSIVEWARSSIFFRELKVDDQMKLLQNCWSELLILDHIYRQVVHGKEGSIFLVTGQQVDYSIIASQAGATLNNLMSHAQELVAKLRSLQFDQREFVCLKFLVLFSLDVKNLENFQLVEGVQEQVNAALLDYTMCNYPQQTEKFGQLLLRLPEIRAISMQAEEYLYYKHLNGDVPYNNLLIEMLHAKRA
Gal4-VP16 ctr = inhibits VP16 reporter, flagging COUP-TFII antagonist hits; shares compounds with NR2F2 inh; HEK293 Gal4-VP16 luciferase reporter, luminescence; inhibition, % at 8.5 µM; 2,500 tested, 25% active; in the data active = inhibition above about 13%
NR2F2 inh conf = confirmation of human COUP-TFII (NR2F2) inhibitors; shares compounds with NR2F2 inh; HEK293 NGFI-A luciferase reporter, luminescence; inhibition, % at 8.5 µM; 2,500 tested, 45% active; AID 687008;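 active = mean inhibition over three repeats above a set limit taken from the earlier primary screen, cut at about 38% in these data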
A number is an active result; - = inactive; . = not tested or not shown. Sampled rows, rich in hits. Any-hit rate of the full collection: about 1.2%.

SMILES	SRC3 inh	Gli-Sufu antag	SRC1 inh	NR2F2 inh	NCOA2 inhibitor	NR5A2 inv ag	Gal4-VP16 ctr	NR2F2 inh conf
CN(Cc1ccccc1)C(=O)c1ccc(NC(=O)Cc2cccc(NC(=O)C3CCCN(C(=O)CCc4ccccc4)C3)c2)cc1 (stereo not drawn)	-	-	-	44	-	-	-	-
Brc1ccc2ncnc(NCc3ccccc3)c2c1	64	-	67	58	55	-	18	49
NCCCNc1nc(N)c([N+](=O)[O-])c(NC2CCCCC2)n1	-	-	-	41	-	-	-	-
C=CC(=O)N1C/C(=C/c2ccc(Cl)cc2)C(=O)/C(=C\c2ccc(Cl)cc2)C1	-	-	-	90	60	-	85	102
Cc1cccc(Cl)c1-n1nnnc1C1(C)CSCC(=O)N1Cc1ccc(F)cc1 (stereo not drawn)	.	.	.	-	-	.	.	.
CCc1nc(NCc2ccccn2)c2oc3ccccc3c2n1	-	-	-	39	-	-	-	-
Cc1ccc(Oc2ccccc2NC(=O)CSCC(=O)Nc2cc(C)on2)cc1	-	-	-	62	-	-	-	49
CC(Oc1ccc(Br)cc1Cl)C(=O)Nc1ccncc1 (stereo not drawn)	-	-	-	45	-	-	-	-
Cc1nn(C)c(C)c1CNC(=O)c1nn2c(c1Cl)NC(c1cccs1)CC2C(F)(F)F (stereo not drawn)	-	-	-	40	-	-	-	-
CCOC(=O)C1(CCOc2ccccc2)CCN(Cc2cccc(OCCO)c2)CC1	-	-	-	-	-	-	.	.
COC(=O)c1ccc(CN2CCc3ccc(NC(=O)c4ccncc4)cc3C2)cc1	-	-	-	48.1	-	-	-	-
O=C(CCc1nc(-c2ccccc2F)no1)NCCc1ccccc1F	.	.	.	-	-	.	.	.
C=CCN=C1NC(CCc2ccccc2)C(C(=O)OC)=C(C)N1Cc1cccc(C(F)(F)F)c1 (stereo not drawn)	.	.	.	-	-	.	.	.
Cc1cc(/C=N/n2cnnc2)c(C)n1-c1ccc(OCc2ccc(Cl)cc2)cc1	-	63.4	-	68.1	-	-	41.5	88.3
COc1ccc(N2C(=O)c3n[nH]c(C(C)C)c3C2c2ccc(F)cc2)cc1 (stereo not drawn)	.	.	.	-	-	.	.	.
COc1ccccc1N(C)S(=O)(=O)c1ccc(C(=O)Nc2nc(C)cs2)cc1	-	-	-	40	-	-	-	-
Cc1onc(-c2ccccc2)c1C(=O)NC(=S)NNC(=O)c1ccc(O)cc1O	73	-	64	50	-	89	15	54
COc1ccc(CN2C(=O)[C@]3(NCCc4c3[nH]c3ccc(OC)cc43)c3cc(Br)ccc32)cc1	.	.	.	-	-	.	.	.
Cc1cc(C)c2c(N)c(C(=O)Nc3ncc(C)s3)sc2n1	-	67	-	74	77	-	35	67
Cc1ccccc1N1CCN(S(=O)(=O)c2ccc3c(c2)n(C)c(=O)c(=O)n3C)CC1	.	.	.	-	-	.	.	.
COCCNC(=S)N1C[C@H]2CON(C)[C@H]2C[C@H]1c1ccccc1Br	.	.	.	-	-	.	.	.
Cc1sc(NC(=O)CCCC(=O)O)c(C(N)=O)c1-c1ccccc1	-	-	-	60	75	-	47	-
COc1ccc(-n2c(SCC(=O)Nc3ccc4c(c3)OCCO4)nnc2-c2ccccc2)cc1	.	.	.	-	-	.	.	.
CCCCCCCn1c2c(c(=N)c3c1CCC3)CCCC2	79	90	-	79	-	84	17	82
CCOC(=O)c1ccc(NC(=O)c2cccc(S(=O)(=O)N3CCOCC3)c2)cc1	-	-	-	38	-	-	-	-
SMILES	SRC3 inh	Gli-Sufu antag	SRC1 inh	NR2F2 inh	NCOA2 inhibitor	NR5A2 inv ag	Gal4-VP16 ctr	NR2F2 inh conf
COc1cccc(C2=NOC(C(=O)NCc3ccccc3)C2)c1 (stereo not drawn)	-	-	-	-	-	-	.	.
O=C1C(N2CCOCC2)=C(n2nnc3ccccc32)C(=O)c2ccccc21	-	-	-	39	58	-	19	-
CCc1c(-c2ccccc2)ncn1Cc1cccc(-c2ccccc2)c1	.	.	.	-	-	-	.	.
Cc1cccc(C=NNc2cc(C)c3cccc(C)c3n2)n1	.	.	.	-	-	.	.	.
NC(=S)n1[nH]c(-c2ccc([N+](=O)[O-])cc2)c(N=Nc2ccccc2[N+](=O)[O-])c1=O	-	-	-	-	-	-	.	.
CN1CCCCC(NC(=O)c2ccccn2)C1=O (stereo not drawn)	.	.	.	-	-	.	.	.
COc1cc(C(=O)NCCCN(C)C)ccc1OCC(=O)Nc1cccc(C(F)(F)F)c1	-	-	-	-	-	-	.	.
CC1CCN(c2c(NCc3ccc(C(=O)N4CCN(C5CCCCC5)CC4)cc3)c(=O)c2=O)CC1	-	-	-	-	-	-	.	.
C=CCN1C(=O)[C@@H](CC(=O)NCc2ccc(OC)c(OC)c2)[C@]2(C(=O)OC)CCCCC=C12	.	.	.	-	-	.	.	.
CC(=O)N1CCOc2ccc(S(=O)(=O)NCC3CCC(C(=O)Nc4ccc(C)cn4)CC3)cc21 (stereo not drawn)	-	-	-	39	-	-	-	-
O=C(C(=O)N1CCN(S(=O)(=O)c2cccc(C(F)(F)F)c2)CC1)c1cccc(C(F)(F)F)c1	.	.	.	-	-	.	.	.
CCN(CC)S(=O)(=O)c1cccc(NC(=O)c2ccc(Br)cc2)c1	-	-	-	39	-	-	-	-
Cc1cccc(NC(=O)CN2CCN(C(=O)CNC(=O)c3ccc(-c4ccccc4)cc3)CC2)c1C	-	.	-	55	-	-	-	-
CC(C)N1CCc2c(sc(NC(=O)c3nc4ccccc4s3)c2C(N)=O)C1	-	-	-	38	-	-	-	-
FC(F)(F)c1cccc(Cc2noc(CN3CCC(c4ccncc4)CC3)n2)c1	-	-	-	53	-	-	-	-
CCc1ccccc1N(C(=O)CNC(=O)c1ccco1)C(C(=O)NC1CCCC1)c1cccnc1 (stereo not drawn)	-	-	-	-	-	-	.	.
C#CCNC(=O)C[C@H]1C[C@@]2(C(=O)OC)C(=C[C@H](C(C)C)O[C@@H]2C2CC2)N(Cc2ccc(Cl)cc2Cl)C1=O	.	.	.	-	-	.	.	.
CC(C(=O)NCCS(=O)(=O)c1ccc(Cl)cc1)S(=O)(=O)c1ccccc1 (stereo not drawn)	-	-	-	-	-	-	.	.
C[C@@H]1C[C@H]2O[C@@H]2/C=C\C=C\C(=O)Cc2cc(O)cc(O)c2C(=O)O1	.	.	.	86	55	.	38	-
Cc1ccc(S(=O)(=O)N2CCCC2C(=O)N2CCc3ccccc3C2)cc1 (stereo not drawn)	.	.	.	-	-	.	.	.
N#CC(C#N)=C(Nc1ccc(F)cc1)SCc1cccc(Br)c1	-	64	-	52	-	-	-	38
CCc1cccc(OCC(=O)Nc2ccc(C)c(S(=O)(=O)N3CCCCCC3)c2)c1	-	-	-	40	-	-	-	-
